KCNQ2 pot – potentiators of rat KCNQ2 potassium channel. O88943. B-score at 10 µM. CHO-K1 KCNQ2, FluxOR thallium flux fluorescence; active compounds read high. 0.54% of 310,000 active. AID 2239;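 active = fluorescence ratio B-score at least 3 SD of library B-scores, with initial fluorescence B-score within 3 of them, cut at about 5.3 in these data; same plate scores as AID 2156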;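 note: B-score of peak minus minimum over baseline fluorescence ratio after K+ and Tl+ stimulus; positive B-score means potentiation of KCNQ2 with more thallium influx and brighter signal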
Target sequence (O88943 whole entry, looked up): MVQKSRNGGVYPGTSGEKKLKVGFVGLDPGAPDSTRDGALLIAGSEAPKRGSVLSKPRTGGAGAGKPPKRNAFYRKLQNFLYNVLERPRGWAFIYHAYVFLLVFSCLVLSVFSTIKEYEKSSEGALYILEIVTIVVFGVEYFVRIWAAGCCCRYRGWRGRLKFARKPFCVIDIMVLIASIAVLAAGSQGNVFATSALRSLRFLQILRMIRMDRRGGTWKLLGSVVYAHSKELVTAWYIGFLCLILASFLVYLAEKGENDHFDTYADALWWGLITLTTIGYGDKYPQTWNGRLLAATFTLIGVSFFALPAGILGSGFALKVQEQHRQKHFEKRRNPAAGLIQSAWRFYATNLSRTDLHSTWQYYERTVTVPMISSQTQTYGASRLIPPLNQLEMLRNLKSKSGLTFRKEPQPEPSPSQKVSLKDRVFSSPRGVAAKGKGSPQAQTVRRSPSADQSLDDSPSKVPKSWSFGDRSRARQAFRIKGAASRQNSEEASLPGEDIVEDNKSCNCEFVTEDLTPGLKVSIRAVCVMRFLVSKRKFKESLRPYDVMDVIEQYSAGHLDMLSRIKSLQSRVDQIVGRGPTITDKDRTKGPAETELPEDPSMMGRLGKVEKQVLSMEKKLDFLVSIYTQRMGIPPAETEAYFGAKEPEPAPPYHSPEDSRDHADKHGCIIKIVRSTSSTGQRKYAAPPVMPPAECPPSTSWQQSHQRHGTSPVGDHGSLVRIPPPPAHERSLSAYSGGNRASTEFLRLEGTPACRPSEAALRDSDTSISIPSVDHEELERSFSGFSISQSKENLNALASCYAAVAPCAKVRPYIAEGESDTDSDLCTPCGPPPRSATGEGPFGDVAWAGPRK
KCNQ2 block – blocks the rat KCNQ2 potassium channel. O88943. CHO-K1 KCNQ2, FluxOR thallium flux, 20 min; active compounds read low. B-score at 10 µM. 1.1% of 310,000 active. AID 2156;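 active = fluorescence ratio B-score at most minus 3 library SDs, with starting brightness B-score within 2 library SDs, cut at about -5.5 in these data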
Kir21 confirm – confirmation of mouse Kir2.1 potassium channel inhibitors; 41% of 2,300 active; Tl flux remaining, % of negative control (active compounds read low), % at 10 µM; shares compounds with KCNQ2 pot; Kir2.1-expressing cells, FluxOR thallium flux fluorescence; active compounds read low;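 active = Primary-screen hit whose thallium flux fell at least 3 control SD below untreated wells in both duplicates, with normal baseline fluorescence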;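 note: 0% = blank wells without stimulus and 100% = stimulated no-compound controls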
HEK293 Tl flux – parental HEK293 activity in Kir2.1 inhibitor counter-screen; 19% of 2,300 active; parental HEK293 cells, FluxOR thallium flux fluorescence; 0% = unstimulated blank wells; FluxOR signal as % of negative control (100 = no effect), % at 10 µM; shares compounds with KCNQ2 pot;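 active = dye signal at least 3 control SD above or below untreated wells in both duplicates, raw fluorescence within 3, either direction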;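 note: percent is based on the flux ratio of peak minus minimum fluorescence over baseline F0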
CHO-K1 Tl ctr – alters thallium flux in parental CHO-K1 cells, KCNQ2 counter-screen; shares compounds with KCNQ2 pot; FluxOR thallium flux fluorescence; zero = vehicle mean+3SD, 100% = vehicle-minus-blank window; activity increase over 3SD of controls, % at 10 µM; 43% of 1,200 active;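 active = signal rise of at least 3 SD above the untreated control mean, in both duplicate wells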;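 note: counter screen of KCNQ2 potentiator hits so any rise reflects channel-independent effects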
KCNQ1 sel pot – selectivity of KCNQ2 potentiators: effect on human KCNQ1; CHO KCNQ1 stable, FluxOR thallium flux fluorescence; beyond 3SD, as % of vehicle-control signal; shares compounds with KCNQ2 pot; AID 2283; activation over 3SD threshold, % at 10 µM; 28% of 1,200 active;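 active = fluorescence ratio rise of at least 3 SD of vehicle wells above their mean, in both replicate wells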;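 note: 0% = vehicle mean plus 3 SD and 100% = vehicle minus unstimulated blank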
KCNQ2 pot confirm – confirmation of rat KCNQ2 potassium channel potentiators | shares compounds with KCNQ2 pot | CHO-KCNQ2 cells, FluxOR thallium flux fluorescence | potentiation, less the hit threshold, % at 10 µM | 68% of 1,200 active;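 active = fluorescence ratio rising 3 SD or more over the vehicle control mean in both replicates, plus primary screen hit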;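 note: peak minus minimum thallium fluorescence divided by baseline after K/Tl stimulus; 0% = vehicle mean plus 3 SD and 100% = vehicle minus unstimulated blank difference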
Kir2-1 sel – tests whether KCNQ2 potentiators also affect mouse Kir2.1; 2% of 1,200 active; HEK293 Kir2.1, FluxOR thallium flux fluorescence; activity over 3SD threshold, % at 10 µM; shares compounds with KCNQ2 pot;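 active = fluorescence ratio rise of at least 3 SD above the vehicle-control mean, seen in both replicates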;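 note: 0% = vehicle mean plus 3 SD and 100% = vehicle minus no-stimulus blank window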
KCNQ2 W236L MoA – rat KCNQ2 W236L mutant potentiation by KCNQ2 potentiators. shares compounds with KCNQ2 pot. CHO KCNQ2-W236L, automated patch clamp current. current increase over 3SD of negative controls (%), active compounds read high, % at 25 µM. 10% of 940 active;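 active = current increase at least 3 SD of the untreated controls above them in both duplicate recordings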
* = called active by the depositor; i = inactive; · = no result given. A selection: hits, their analogues and other compounds. The true share with any hit is near 1.6%.

SMILES	KCNQ2 pot	KCNQ2 block	Kir21 confirm	HEK293 Tl flux	CHO-K1 Tl ctr	KCNQ1 sel pot	KCNQ2 pot confirm	Kir2-1 sel	KCNQ2 W236L MoA
O=C(Nc1cc(Br)c(O)c(Br)c1)c1cccc(NC(=O)c2ccco2)c1	2.8	i	·	·	·	·	·	·	·
COc1ccc(/C=C(/NC(=O)c2ccccc2)C(=O)N2CCCC2)cc1	·	i	·	·	·	·	·	·	·
CN1CCC(=C(c2ccccc2)c2ccc(Br)cc2)CC1	·	i	38%*	i	·	·	·	·	·
COc1ccc(N(CC(=O)N2CCN(c3ccc(Cl)cc3)CC2)S(=O)(=O)c2c(C)n[nH]c2C)cc1	0.19	i	·	·	·	·	·	·	·
COc1ccccc1NC(=O)c1c(N=Cc2ccccc2O)cnn1C	12*	i	i	i	47*	64*	-12	-28	·
CCOC(=O)Cn1c(=N)n(Cc2ccccc2)c2ccccc21	1.5	i	·	·	·	·	·	·	·
CC1CC(C)(C)NC(=S)N1CCC(=O)NCCc1ccc(Cl)cc1 (stereo not given)	·	i	·	·	·	·	·	·	·
COc1cccc(NC(=O)c2ccnc(N3CCC(C(=O)NCc4ccccc4OC)CC3)c2)c1	0.44	i	·	·	·	·	·	·	·
CN(C)CCC(=O)c1ccc(F)cc1	·	i	·	·	·	·	·	·	·
O=c1c(Cc2c(F)cccc2Cl)c(O)ccn1Cc1ccc(F)cc1	·	i	·	·	·	·	·	·	·
CC1(C)Nc2ccccc2C(=O)N1c1ccccc1	0.11	i	·	·	·	·	·	·	·
CC(NS(=O)(=O)c1ccc(Cl)cc1)C(=O)N1CCOCC1 (stereo not given)	0.56	i	·	·	·	·	·	·	·
CCN(c1cccc(C)c1)S(=O)(=O)c1ccc2c(c1)NC(=O)CS2	·	i	62%*	i	·	·	·	·	·
Cc1ccc(C(=O)O/N=C2\CC3CCC2(C)C3(C)C)cc1 (stereo not given)	·	i	·	·	·	·	·	·	·
O=[N+]([O-])c1cccc(-n2cccc2/C=N/Nc2nc(N3CCCCC3)nc(N3CCCCC3)n2)c1	·	i	·	·	·	·	·	·	·
Cc1cc(C(=O)CCC(=O)N2CCN(S(=O)(=O)c3cccs3)CC2)c(C)s1	4.9	i	·	·	·	·	·	·	·
O=C(NC(=S)Nc1ccccc1Cl)c1ccco1	11*	i	i	154%*	-15	-17	4.7*	-30	i
CCc1ccc2[nH]c(=O)c(C(c3nnnn3Cc3ccc(OC)cc3)N3CCOCC3)cc2c1 (stereo not given)	·	i	·	·	·	·	·	·	·
O=C(CNC(=O)c1cccc(Br)c1)N/N=C/c1cc(Br)cc(Br)c1O	·	i	·	·	·	·	·	·	·
COC(=O)c1ccc(C(=O)NC(=S)Nc2nc3c(s2)CCCC3)cc1	7.3*	i	i	i	83*	-7	-8	-42	i
CCCC[C@@H]1C[C@H]1[C@@H](NC(=O)c1ccco1)c1ccc(Cl)cc1	·	i	·	·	·	·	·	·	·
Cc1ccc(C(=O)NCCN2C3=NC[C@@H](Cc4ccccc4)N3C[C@H]2Cc2ccc(O)cc2)cc1Br	·	i	54%*	i	·	·	·	·	·
Nc1sc(-c2ccccc2)n[n+]1Cc1cccc2cccnc12	·	i	i	i	·	·	·	·	·
C=C1SC(Nc2c(C)cccc2C)=NC12CCCCC2	·	i	·	·	·	·	·	·	·
CN1CCC(NCCC(c2ccc(F)cc2)c2ccc(Cl)cc2)CC1 (stereo not given)	·	i	56%*	i	·	·	·	·	·
SMILES	KCNQ2 pot	KCNQ2 block	Kir21 confirm	HEK293 Tl flux	CHO-K1 Tl ctr	KCNQ1 sel pot	KCNQ2 pot confirm	Kir2-1 sel	KCNQ2 W236L MoA
O=C(O)c1ccc(S(=O)(=O)N2CCCc3ccccc32)cc1	·	i	·	·	·	·	·	·	·
Cc1cc(C)c(NC(=O)c2ccoc2C)c(C)c1	6.1*	i	i	i	-3	-3	9.5*	-16	i
CCCOC(=O)c1ccc(NC(=O)c2cc(OC)c(OC)c(OC)c2Br)cc1	·	i	·	·	·	·	·	·	·
O=C(NC(=S)Nc1ccccc1)c1csnn1	18*	i	i	487%*	-18	-13	73*	-5	i
C=C1c2ccccc2NC(=S)N1Cc1ccc2c(c1)OCO2	·	i	·	·	·	·	·	·	·
CCn1cc(C(=O)NC(=S)Nc2cccc(O)c2)cn1	2.2	i	·	·	·	·	·	·	·
Cc1ccnc(NC(=O)C23CC4CC(CC(C4)C2)C3)c1	9.7*	i	i	i	-8	-13	33*	-18	i
S=C(NC1CCCCCC1)NC1CCCC1	0.57	i	·	·	·	·	·	·	·
N#Cc1ccc(CSCC(=O)NN=C2CCCC2)cc1	·	i	·	·	·	·	·	·	·
COc1ccc(C2CCCN2CC(O)COc2ccccc2C(C)C)cc1 (stereo not given)	-6.6	-6.6*	30%*	i	·	·	·	·	·
Cc1c(C(=O)NC2CCN(Cc3ccccc3)C2)oc2ccc(Br)cc12 (stereo not given)	·	i	60%*	i	·	·	·	·	·
Cc1ccccc1CN(C)CC(=O)NC(C)CCc1ccccc1 (stereo not given)	-6.6	-6.6*	34%*	i	·	·	·	·	·
CCC(C(=O)OCC(=O)NC(=O)c1ccccc1OC)c1ccccc1 (stereo not given)	·	i	70%*	i	·	·	·	·	·
Cc1cc(SCC(=O)c2cccs2)n2nc(C)c(-c3ccc(Cl)cc3)c2n1	2.4	i	·	·	·	·	·	·	·
Cc1nn(C)cc1C(=O)Nc1ccc2c(c1)OCCO2	·	i	·	·	·	·	·	·	·
CCOC(=O)c1c(NC(C)=O)sc2c(OCC(O)CNC(C)(C)C)c(Br)ccc12 (stereo not given)	·	i	i	i	·	·	·	·	·
CC(=O)c1cc2c(cc1NC(=O)c1ccccc1C)OCO2	0.19	i	·	·	·	·	·	·	·
O=C1CCN(Cc2ccc(Br)cc2)CCN1[C@H](CO)Cc1ccccc1	0.35	i	·	·	·	·	·	·	·
COC(=O)CNC(=O)C(Cc1ccccc1)NS(=O)(=O)c1ccc2c(c1)c(=O)n(C)c(=O)n2C (stereo not given)	·	i	·	·	·	·	·	·	·
O=C(Nc1ccc(Br)c(C(F)(F)F)c1)c1ccc(C(F)(F)F)cc1	·	i	·	·	·	·	·	·	·
Cc1ccc(C(=O)NCCN2C3=NC[C@H](Cc4ccc(O)cc4)N3C[C@H]2Cc2ccc(O)cc2)cc1Br	0.05	i	·	·	·	·	·	·	·
Cc1cc(N2CCOCC2)nc(NCc2ccccc2)n1	2.1	i	·	·	·	·	·	·	·
CCCc1cc(C(=O)NC2CCCCC2)no1	1.1	i	·	·	·	·	·	·	·
CN(C)CCCN(C(=O)c1ccc2c(c1)OCCO2)c1nc2ccc(Cl)cc2s1	·	i	54%*	i	·	·	·	·	·

Screens (PubChem BioAssay)
